# PubChem BioAssay (Tox21)
# Unmarked numbers belong to inactive results. Results filed as inconclusive are left out. Entries that show only a call come without a potency. Activity calls are given as the source filed them. Unless noted, calls come from the whole dose curve.
# How the values were obtained:
# [1] = Nuclear factor erythroid 2-related factor 2/antioxidant responsive element (Nrf2/ARE) small molecule agonists: luciferase reporter gene qHTS assay in human keratinocytes (AID 1919969); note: nearly all actives have a fitted effect of over 35% in size; note: potency is the fitted concentration of half-maximal effect
# [2] = molecular target: Gonadotropin-releasing hormone receptor (Homo sapiens) (UniProt P30968); assay: Human gonadotropin-releasing hormone receptor (GnRHR) small molecule agonists, calcium flux assay in GnRHR-HEK293 cells (AID 1920063); note: nearly all actives have a fitted effect of over 35% in size
# Summary of the method: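 Calcium flux, agonist mode, human GnRHR stably integrated in HEK293; dye 1 h at 37 C before compound; Ex/Em=480/540 kinetic read, 3 min; 15 concentrations, triplicate.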
# [3] = molecular target: KiSS-1 receptor (Homo sapiens) (UniProt Q969F8); assay: Human kisspeptin (KISS1R) small molecule agonists, calcium flux assay in KISS1R-HEK293 cells (AID 1920064; active = well fitted activation curve with a large enough effect in the repeat runs)
# Summary of the method: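 Triplicate 15-concentration series were applied to dye-loaded human KISS1R HEK293 cells, and agonist-evoked calcium fluorescence was captured for 3 min.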
# [4] = G protein-coupled receptor (GPCR) small molecule agonists, calcium flux assay: HEK293 wild type cell line counter screen (AID 1920065)
# Summary of the method: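 Non-specific calcium responders were flagged by adding DMSO-dissolved compounds to dye-loaded cells and reading 480/540 nm fluorescence each second for 3 min; ATP served as positive control.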
# [5] = p53 small molecule agonists, cell-based qHTS assay with human liver microsomes (AID 1963577)
# Summary of the method: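 Cells carrying a p53-responsive bla reporter were rested 5 h (37 C, 5% CO2) before compound transfer. Human liver microsomes plus NADPH, 0.5 mg/mL final apiece, supplied metabolism during the 16 h 37 C exposure.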
# [6] = p53 small molecule agonists, cell-based qHTS assay with rat liver microsomes (AID 1963578)
# Summary of the method: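 Fluorescence from a beta-lactamase reporter under a p53 response element was measured after cells had been incubated 16 h at 37 C with test compound and rat liver microsomes plus NADPH (0.5 mg/mL final each).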
# [7] = p53 small molecule agonists, cell-based qHTS assay with human liver microsomes: qHTS cell viability counter screen (AID 1963579); note: nearly all actives have a fitted effect of over 45% in size
# Summary of the method: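 Seed p53RE-bla cells at 4,000 per well; incubate 5 h at 37 C; add compound, human liver microsomes and NADPH; incubate 16 h at 37 C; add CellTiter-Glo; after 30 min at room temperature, read luminescence.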
# [8] = p53 small molecule agonists, cell-based qHTS assay (AID 1963582; active = well fitted activation curve with a large enough effect in the signal ratio in the repeat runs, not every such curve was filed as active; the % refers to the signal ratio)
# Summary of the method: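 Beta-lactamase reporter cells (p53RE-bla) treated with compounds for 16 h at 37 C; FRET substrate, 2 h, room temperature; fluorescence intensity.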
# [9] = molecular target: 5-hydroxytryptamine receptor 2A (Homo sapiens) (UniProt P28223); assay: 5-hydroxytryptamine receptor 2A (HTR2A) small molecule antagonists, cell-based qHTS assay (AID 1963586); note: nearly all actives have a fitted effect of over 45% in size
# Summary of the method: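 CHO cells stably expressing human HTR2A were plated for 18 h at 37 C, then loaded with calcium dye for 1 h. Compounds were preincubated 5 min at room temperature before DOI (4 nM solution) was added. Kinetic fluorescence was read for 3 min.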
# [10] = molecular target: 5-hydroxytryptamine receptor 2A (Homo sapiens) (UniProt P28223); assay: 5-hydroxytryptamine receptor 2A (HTR2A) small molecule agonists, cell-based qHTS assay (AID 1963587); note: nearly all actives have a fitted effect of over 30% in size
# Summary of the method: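 HTR2A-CHO cells, plated 18 h at 37 C/5% CO2, dye-loaded 1 h at 37 C; compounds in DMSO added by pin tool (agonist mode). Intracellular calcium flux read as kinetic fluorescence on FDSS over 2 min at 1 s intervals.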
# [11] = molecular target: Muscarinic acetylcholine receptor M1 (Homo sapiens) (UniProt P11229); assay: Cholinergic receptor muscarinic 1 (CHRM1) small molecule antagonists, cell-based qHTS assay (AID 1963588); note: nearly all actives have a fitted effect of over 40% in size
# Summary of the method: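 Compounds were tested at 15 concentrations in three independent runs. Dye-loaded CHRM1-CHO cells were exposed 5 min at room temperature before stimulation by acetylcholine added at 50nM. Intracellular calcium was read kinetically on FDSS for 3 min.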
# [12] = molecular target: Muscarinic acetylcholine receptor M1 (Homo sapiens) (UniProt P11229); assay: Cholinergic receptor muscarinic 1 (CHRM1) small molecule agonists, cell-based qHTS assay (AID 1963589); note: nearly all actives have a fitted effect of over 35% in size
# Summary of the method: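 qHTS, 15-point titration, 3 independent runs: compounds pin-transferred onto dye-loaded CHRM1-CHO cells (human M1), calcium fluorescence followed every second to detect agonism.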
# [13] = cAMP Responsive Elements (CRE) small molecule agonists, cell-based qHTS assay (AID 1963590)
# Summary of the method: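 Quantitative HTS for CRE agonists: HEK 293T CRE-bla cells, overnight plating, 3 h compound incubation at 37 C/5% CO2, then 2 h room-temperature LiveBLAzer B/G FRET substrate loading.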
# [14] = cAMP Responsive Elements (CRE) small molecule antagonists, cell-based qHTS assay (AID 1963591; active = well fitted inhibition curve with a large enough effect in the signal ratio in the repeat runs, not every such curve was filed as active; the % refers to the signal ratio)
# Summary of the method: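 Fluorescence intensity from cleaved LiveBLAzer B/G substrate (2 h, room temperature) quantified CRE-bla activity in HEK 293T cells exposed 3 h to compound with 0.25 uM final NKH477.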
# [15] = molecular target: Beta-2 adrenergic receptor (Homo sapiens) (UniProt P07550); assay: Adrenergic beta2 receptor (ADRB2) small molecule antagonists, cell-based qHTS assay (AID 1963592); note: series mostly up to about 92 µM; nearly all actives have a fitted effect of over 50% in size
# Summary of the method: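 Assay format: CHO-ADRB2 cells, 18-20hr seeding at 37C/5% CO2, then compound plus 1nM isoproterenol agonist mix for 0.5hr RT. Homogeneous time-resolved fluorescence cAMP detection after 1hr, expressed as 665/615 nm ratio.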
# [16] = molecular target: D(2) dopamine receptor (Homo sapiens) (UniProt P14416); assay: Dopamine D2 receptor (DRD2) small molecule agonists, cell-based qHTS assay (AID 1963594); note: nearly all actives have a fitted effect of over 35% in size
# Summary of the method: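 HEK293 cells stably expressing DRD2 were cultured 24 h at 37 C, then given Ro20-1724 (0.1 mM final) and compounds for 10 min at room temperature. NKH477 (200nM) was then added for 30 min. cAMP was read by HTRF.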
# [17] = molecular target: D(2) dopamine receptor (Homo sapiens) (UniProt P14416); assay: Dopamine D2 receptor (DRD2) small molecule antagonists, cell-based qHTS assay (AID 1963595; active = well fitted inhibition curve with a large enough effect in the signal ratio in the repeat runs, with a control signal flat; the % refers to the signal ratio)
# Summary of the method: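 In this cell-based antagonist screen, compounds act for 10 min at room temperature before a 30 min challenge with 12 nM quinpirole and 200 nM NKH477. cAMP is quantified by HTRF competition in DRD2-HEK293 cells containing 0.1 mM Ro20-1724.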
# [18] = p53 small molecule agonists, cell-based qHTS assay with rat liver microsomes: qHTS cell viability counter screen (AID 1963580); note: nearly all actives have a fitted effect of over 45% in size
# Summary of the method: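 Luminescent ATP readout (CellTiter-Glo, 30 min at room temperature) reports viability of p53RE-bla HCT-116 cells after 16 h at 37 C with test compounds under metabolic activation by rat liver microsomes and NADPH at 0.5 mg/mL final each.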
# [19] = p53 small molecule agonists, cell-based qHTS assay: qHTS cell viability counter screen (AID 1963581); note: nearly all actives have a fitted effect of over 45% in size; note: potency is the fitted concentration of half-maximal effect
# Summary of the method: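 Multiplexed with the reporter read, a CellTiter-Glo step (30 min, room temperature) gauges ATP-based viability of HCT-116 p53RE-bla cells after 16 h compound incubation at 37 C.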
# [20] = molecular target: Beta-2 adrenergic receptor (Homo sapiens) (UniProt P07550); assay: Adrenergic beta2 receptor (ADRB2) small molecule agonists, cell-based qHTS assay (AID 1963593);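 note: CHO cells stably overexpressing human ADRB2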
# Summary of the method: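 CHO cells stably over-expressing ADRB2 were plated overnight at 37C, then dosed with compounds plus a stimulation mix containing 100uM IBMX and 25uM Ro-20-1724 for 0.5hr at room temperature. cAMP was measured by HTRF competition, 1hr.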
# Muscarinic acetylcholine receptor M1 (Homo sapiens), sequence (P11229 whole entry, looked up): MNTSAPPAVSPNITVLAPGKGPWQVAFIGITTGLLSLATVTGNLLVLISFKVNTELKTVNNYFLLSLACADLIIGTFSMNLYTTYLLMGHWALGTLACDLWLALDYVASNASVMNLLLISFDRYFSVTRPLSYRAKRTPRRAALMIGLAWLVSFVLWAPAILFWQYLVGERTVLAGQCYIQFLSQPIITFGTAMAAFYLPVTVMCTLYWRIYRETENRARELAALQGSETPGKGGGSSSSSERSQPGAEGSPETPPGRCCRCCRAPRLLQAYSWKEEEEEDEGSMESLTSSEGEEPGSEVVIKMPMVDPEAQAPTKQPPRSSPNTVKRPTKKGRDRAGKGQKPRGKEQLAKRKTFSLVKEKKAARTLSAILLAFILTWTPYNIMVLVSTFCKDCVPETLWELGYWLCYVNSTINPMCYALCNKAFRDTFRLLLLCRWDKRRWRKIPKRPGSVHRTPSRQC
# Beta-2 adrenergic receptor (Homo sapiens), sequence (P07550 whole entry, looked up): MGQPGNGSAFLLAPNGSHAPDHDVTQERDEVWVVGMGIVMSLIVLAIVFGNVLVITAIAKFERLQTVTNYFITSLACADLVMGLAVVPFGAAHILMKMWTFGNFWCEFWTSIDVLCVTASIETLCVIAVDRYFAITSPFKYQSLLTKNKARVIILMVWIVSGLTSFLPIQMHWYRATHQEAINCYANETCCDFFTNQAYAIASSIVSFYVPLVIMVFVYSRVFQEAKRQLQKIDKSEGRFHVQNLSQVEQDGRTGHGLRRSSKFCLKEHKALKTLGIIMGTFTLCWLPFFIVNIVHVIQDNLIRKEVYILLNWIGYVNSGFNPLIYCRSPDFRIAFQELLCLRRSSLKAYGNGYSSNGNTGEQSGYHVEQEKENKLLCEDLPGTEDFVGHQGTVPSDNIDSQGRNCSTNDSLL
# D(2) dopamine receptor (Homo sapiens), sequence (P14416 whole entry, looked up): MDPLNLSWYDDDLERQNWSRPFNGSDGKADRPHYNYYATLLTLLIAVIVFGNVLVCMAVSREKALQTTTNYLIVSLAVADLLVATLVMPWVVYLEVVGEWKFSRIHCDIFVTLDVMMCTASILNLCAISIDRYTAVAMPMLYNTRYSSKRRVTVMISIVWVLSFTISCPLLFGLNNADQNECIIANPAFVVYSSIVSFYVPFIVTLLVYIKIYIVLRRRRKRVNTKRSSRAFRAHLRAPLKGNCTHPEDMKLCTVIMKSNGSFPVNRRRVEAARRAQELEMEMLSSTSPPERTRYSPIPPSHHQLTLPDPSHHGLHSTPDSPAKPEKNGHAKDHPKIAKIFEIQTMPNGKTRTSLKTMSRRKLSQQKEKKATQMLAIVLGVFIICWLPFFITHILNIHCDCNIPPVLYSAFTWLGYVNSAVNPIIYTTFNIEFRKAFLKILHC
# Gonadotropin-releasing hormone receptor (Homo sapiens), sequence (P30968 whole entry, looked up): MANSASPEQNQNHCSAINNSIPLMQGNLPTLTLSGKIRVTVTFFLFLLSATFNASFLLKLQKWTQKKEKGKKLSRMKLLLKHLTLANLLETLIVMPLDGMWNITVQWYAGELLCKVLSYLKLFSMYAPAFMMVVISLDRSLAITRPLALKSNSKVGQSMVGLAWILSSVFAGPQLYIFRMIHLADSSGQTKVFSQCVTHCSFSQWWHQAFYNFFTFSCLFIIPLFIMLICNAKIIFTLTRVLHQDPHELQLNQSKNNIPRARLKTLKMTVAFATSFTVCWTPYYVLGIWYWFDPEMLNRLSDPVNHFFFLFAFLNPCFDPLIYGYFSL
# KiSS-1 receptor (Homo sapiens), sequence (Q969F8 whole entry, looked up): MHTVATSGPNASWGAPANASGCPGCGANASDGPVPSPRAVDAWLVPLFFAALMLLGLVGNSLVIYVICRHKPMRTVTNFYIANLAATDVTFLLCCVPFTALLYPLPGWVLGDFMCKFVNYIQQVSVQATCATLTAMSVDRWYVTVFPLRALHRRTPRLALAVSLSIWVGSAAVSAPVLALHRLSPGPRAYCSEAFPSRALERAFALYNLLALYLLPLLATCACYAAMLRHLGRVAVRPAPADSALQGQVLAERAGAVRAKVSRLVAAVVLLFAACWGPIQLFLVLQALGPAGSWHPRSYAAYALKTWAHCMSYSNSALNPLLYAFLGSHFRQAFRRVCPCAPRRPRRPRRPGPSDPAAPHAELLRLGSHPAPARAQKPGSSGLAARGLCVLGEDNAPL
# 5-hydroxytryptamine receptor 2A (Homo sapiens), sequence (P28223 whole entry, looked up): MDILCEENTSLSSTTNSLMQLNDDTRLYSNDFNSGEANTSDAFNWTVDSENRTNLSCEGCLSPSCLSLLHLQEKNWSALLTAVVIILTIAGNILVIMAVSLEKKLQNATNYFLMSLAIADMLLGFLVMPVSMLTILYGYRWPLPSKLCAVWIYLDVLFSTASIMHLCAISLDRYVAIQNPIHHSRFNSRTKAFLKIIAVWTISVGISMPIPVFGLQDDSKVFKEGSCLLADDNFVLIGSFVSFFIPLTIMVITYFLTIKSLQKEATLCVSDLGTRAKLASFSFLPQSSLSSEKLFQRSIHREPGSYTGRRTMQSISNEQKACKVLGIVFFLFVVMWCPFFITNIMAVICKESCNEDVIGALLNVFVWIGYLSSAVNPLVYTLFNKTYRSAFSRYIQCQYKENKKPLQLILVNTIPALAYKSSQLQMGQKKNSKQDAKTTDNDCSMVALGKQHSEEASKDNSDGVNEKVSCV
SMILES,Potency [1],Potency [2],outcome [3],outcome [4],Potency [5],Potency [6],Potency [7],Potency [8],Potency [9],Potency [10],Potency [11],Potency [12],Potency [13],Potency [14],Potency [15],Potency [16],Potency [17],Potency [18],Potency [19],Potency [20]
C=COCC1CCC(COC=C)CC1 (configuration not stated),inactive,inactive,inactive,inactive,inactive,inactive,inactive,inactive,inactive,inactive,inactive,inactive,inactive,inactive,inactive,inactive,inactive,–,–,–
O=C1CCCCCCCCCCOCCCCO1,30.6 µM (active),inactive,inactive,inactive,inactive,inactive,inactive,–,–,inactive,–,inactive,inactive,inactive,inactive,inactive,inactive,inactive,inactive,inactive
CC(C(=O)O)c1ccc(C(=O)c2ccccc2)s1 (configuration not stated),inactive,inactive,inactive,inactive,inactive,inactive,inactive,–,inactive,inactive,inactive,–,–,–,inactive,inactive,inactive,inactive,inactive,inactive
CCNC(=O)NCCCOc1cccc(CN2CCCCC2)c1,inactive,inactive,inactive,inactive,inactive,inactive,inactive,inactive,inactive,inactive,inactive,inactive,inactive,inactive,inactive,inactive,inactive,inactive,–,inactive
Nc1ccc2cc(S(=O)(=O)O)cc(O)c2c1,inactive,inactive,inactive,inactive,inactive,inactive,–,–,–,inactive,inactive,inactive,–,inactive,–,–,–,inactive,inactive,–
CCOC(=O)C(=O)OCC,inactive,inactive,inactive,inactive,inactive,inactive,inactive,inactive,inactive,inactive,inactive,inactive,inactive,inactive,inactive,inactive,–,inactive,–,inactive
C/C=C/C(=O)OCC(C)C,inactive,inactive,inactive,inactive,inactive,inactive,inactive,–,inactive,inactive,–,inactive,inactive,inactive,inactive,inactive,inactive,inactive,inactive,–
CCOC(=O)[C@H](CCc1ccccc1)N[C@@H](C)C(=O)N(CC(=O)O)C1Cc2ccccc2C1,inactive,inactive,inactive,inactive,inactive,inactive,inactive,inactive,inactive,inactive,inactive,inactive,–,–,inactive,inactive,inactive,inactive,–,–
CN1CCN(CCCN2c3ccccc3Sc3ccc(Cl)cc32)CC1,inactive,inactive,inactive,inactive,inactive,inactive,inactive,inactive,–,–,–,–,–,–,–,inactive,–,inactive,inactive,inactive
Cc1c(C)c([N+](=O)[O-])c(C(C)(C)C)c([N+](=O)[O-])c1C,inactive,inactive,inactive,inactive,inactive,inactive,inactive,–,inactive,inactive,inactive,inactive,–,inactive,–,inactive,inactive,inactive,inactive,–
CCCCCCCCCCCCCCC1CO1 (configuration not stated),inactive,inactive,inactive,inactive,inactive,inactive,inactive,–,inactive,inactive,inactive,inactive,–,inactive,inactive,inactive,inactive,inactive,–,inactive
CC1=C(/C=C/C(C)=C/C=C/C(C)=C\C(=O)O)C(C)(C)CCC1,68.8 µM (active),inactive,inactive,inactive,inactive,inactive,inactive,–,–,–,–,–,–,inactive,–,inactive,–,inactive,–,–
OCCNCc1ccccc1,68.6 µM (active),inactive,inactive,inactive,inactive,inactive,–,inactive,–,inactive,inactive,inactive,–,inactive,inactive,inactive,inactive,inactive,inactive,inactive
c1ccc(COCc2ccccc2)cc1,inactive,inactive,inactive,inactive,inactive,inactive,inactive,inactive,inactive,inactive,inactive,inactive,inactive,inactive,inactive,inactive,inactive,–,inactive,–
COc1cc(-c2nc(NC(=O)c3cc4cc(C)cc(C)c4n3CC(=O)O)sc2CCC2CCCCC2)c(OC)cc1Cl,12.5 µM (active),inactive,inactive,inactive,inactive,inactive,inactive,–,inactive,inactive,inactive,inactive,–,–,inactive,inactive,inactive,–,6.65 µM (active),–
